Reference: the supplement of paper PMC6555819

tested on: VDR:RXRa (NR concentration 270 nM, RXRa partner concentration 90 nM); experiment: PBM binding z-score (relative to random genomic background probes); higher = stronger binding; sequences stand for … in GC…GCGATTGACAGCGTAGAATGAAGG
Protocol: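 Protein-binding microarray (Agilent 4x180K custom design, double-stranded 60-nt probes: 5' GC cap, 34-nt variable region, 24-nt constant primer region; full probe sequence given). Purified or IVT nuclear receptor:RXRα heterodimers (3:1 NR:RXRα, mostly 270:90 nM) or homodimers were incubated for 1 h in PBS with 2% milk and no ligand, then detected with Alexa488 antibodies. Fluorescence from o1-orientation probes (~5 replicates averaged) was converted to z-scores against 500 random hg19 background probes. Variable regions are seed direct-repeat (DR0–DR5) sites, all their single-nucleotide variants and half-site ablations.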

Row | Sequence | PBM binding z-score
1 | GAGACAGGGTCAAGGCCAGAGTACGCGTATTGAT | 4.4
2 | TCGAGTAGGTTAGGCGGGGCATTCAGCCAACATA | 1.43
3 | ACAGACTGGTGAGTGAAGGTAACTCAGCTGGACG | -0.365
4 | TAGCCTAGGTCATTCAGGGGCCAGTACAGAAAGC | 3.33
5 | ATCGAAGGGTCGTGAGGTGAGTATACAGAAAGGC | 2.38
6 | TCATATAGGCAATACAGGTGAAAGTCGGCATCTA | 0.582
7 | TAGCCTAGGTCATTCGGCCAGTATAGTACGCATC | 2.24
8 | CATACAGGGTCAGCTAGGCCAGATTAGGGACGGC | 3.94
9 | CTCGAAAGGTCGGTTGAGGTGGGTATACGGATAA | 1.63
10 | ACAGACAGGTGATGGAGGTAACTCAGGCTATCAT | 0.681
11 | ACAGACAGGTGATGAAGGTTACTCAGGCTATCAT | 1.64
12 | GCTAGCAGGCCATTGGGGTCACTCAATGACGGGC | 6.04
13 | TGAATGAGGTTATAAGATCCGGGAACGTTGCAAA | 0.946
14 | AGAATGAGGTTATACGTAGATCAGAGAAGAAAGT | 1.29
15 | CCAGACAGGTGAAACGTAACTCAGTCTGGTACGC | -0.217
16 | ACTTACGGGTCAACTAGGTTATAGCACGCGTATA | 5.88
17 | CCTCCAAGGTCAAAGGTCAGTGAAGAGATGACGG | 6.52
18 | AGTCAAAGTTCAGGACGAGGGAACGTAAAGCACG | 2.05
19 | ACAGACAGGCGAGTGAAGGTAACTCAGCTGGACG | -0.451
20 | ACTCGGAGGACAAAGGTCCGAGCTACGCCAGTGA | -0.323

Row | Sequence | PBM binding z-score
21 | TCTTGTAGATCAGCAGTTTAAGAAAGCTGGCCAA | -0.0839
22 | ACTATTATTTGAGACGAGGGCAACCGATAGGTTG | 1.1
23 | CCTACTGGGCCACGAAGGGTCATTGATTCAGTGA | 3.09
24 | ACTCGGAGGACAAAGGTCAGTGCTACGCCAGTGA | 2.82
25 | ATACCAAGGTGATCGTGAGGTCGCTGATACTAAC | 2.39
26 | TCTTGCAGATCAATAGAGGTTAAGAAAGTGCGCT | 1.79
27 | CCGACTGGGGCGTAAGGTTACCATAAGCCAGCCC | 0.154
28 | ATCGATAGGTCGAGGTGAGTATAGAGAAAGGGAA | 0.414
29 | CTCGAAACGTCGTGCTCAGGTGAGTATACCAAAC | -0.365
30 | GCATATAGGTAATACACGGTGAAAGTCCGATTGT | -0.0227
31 | CAAACTAGGTCAAGAGGACAAAGTCCGCTTCCCG | 1.98
32 | TCGAGTAGGTTACCAATGGGGAATTCAGCTTTCT | 0.0458
33 | ATCTCTAGGTAAGCAAGTTCAGTGAATGCCGAAC | 3.03
34 | ATATGTAGTTTAGCTGGGGTCATTCAGACTAGGC | 5.22
35 | CGTCCAAGGTCAGCAGGTCAGTGAGAGCGACGTG | 4.04
36 | CCTATTTGGTCAGGAGGTCACACACCGGATATGA | 4.05
37 | TCGAGTAGGTTAGTCGGGGCACTCAGCCAACATA | 1.2
38 | CCGATTAGTTGACCATAAGGGCAACCGAAGCTCG | 0.252
39 | TAGCCTAGGTCATGGGCCAGTATACCACGCGAAC | 1.97
40 | CGTCCAAGGTCATAGGAGGTCAGGGAAGACAGAT | 6.49
